This is an account of results in PubChem BioAssay.

A short description of assay [1]: inhibitors of TNFa-induced NFkB p65 translocation, primary screen, imaging, HUVEC, MLSMR starter and 10KST1 sets (AID 438;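 active means inhibition above 20% together with a positive visual image hit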;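 further: compound added about 3h40 before a 20 min TNFalpha stimulation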;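 on inhibition: signal is the nuclear over cytoplasmic p65 intensity ratio per well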). The note with it: HUVEC TNFa-induced p65 nuclear translocation; cell count: measured here: nuclei count (cytotoxicity indicator), at 2.08 µM; inhibition: at 2 µM, stronger effect = higher value, 0% TNFa-plus-vehicle, 100% no-TNFa wells.
Assay [2] is described as follows: inhibitors of mutant huntingtin aggregation, primary screen, imaging, exon1htt(103Q)mCFP cells, high-content imaging (AID 483;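 active means visual image review flags a hit and inhibition of aggregation exceeds 20%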;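 further: compound exposure lasted 3 days before fixation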;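 on nuclei count: percent of the per-plate median nuclei count of sample wells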). The following applies: exon1htt(103Q)mCFP cell line, aggregate imaging, at 2 µM; inhibition of aggregation: stronger effect = higher value; nuclei count: measured here: cell count, toxicity.
Assay [3] is described as follows: inhibitors of E-selectin induction by TNFa, primary screen, imaging, HUVEC, immunofluorescence, MLSMR starter and 10KST1 sets (AID 487;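 active means visually confirmed hit in the image check and inhibition above 20%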;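 on inhibition: signal is fraction of cell area covered by stained E-selectin grains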;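 on nuclei count: 100% = median nuclei count of all wells on the same plate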). The note with it: HUVEC TNFalpha-induced E-selectin immunofluorescence imaging, at 2 µM; inhibition: stronger effect = higher value; nuclei count: measured here: cell number, toxicity.
In assay [4] the target is Voltage-gated potassium channel subunit beta-2 (Rattus norvegicus) (UniProt P62483). The experiment in a line: KvBeta enzyme negative modulators, primary screen, biochemical, NADPH fluorescence (AID 622).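 Further: slope of raw intensity against log time taken from 70 to 1610 s.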 The following applies: recombinant KvBeta, 4-cyanobenzaldehyde reduction, at 10 µM, stronger effect = higher value.
The target is the same in assay [5]. The experiment in a line: KvBeta positive modulators, primary screen, biochemical, NADPH fluorescence (AID 623;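 active means NADPH fluorescence slope more negative than the mean of all samples by about 3 SD, 99.7% confidence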;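 further: fluorescence intensity change per second fitted from 20 to 320 s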). The following applies: Recombinant KvBeta, NADPH fluorescence decrease slope, 10 min; at 10 µM; stronger effect = lower value.
For assay [6], the target named is Muscarinic acetylcholine receptor M4 (Homo sapiens) (UniProt P08173). Description: compounds altering M4/GIRK thallium flux, either direction, primary screen, M4 allosteric agonist project, cell-based, HEK293 M4/GIRK, BTC-AM (AID 625;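 active means fluorescence slope after compound addition differing from the mean of all tested samples at 99.7% confidence, mostly higher but some lower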;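 further: thallium influx through GIRK channels coupled to M4 in HEK293 cells with BTC-AM dye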). The note with it: at 10 µM, actives lie on both sides.
The nature of assay [7]: inhibitors of Sendai virus-induced IRF3 signaling, primary screen, TLR/RLR signaling modifier project, cell-based, Sendai virus stimulus, luciferase, 10K MLSCN set (AID 602276;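 active means inhibition at or above 50% at 10 µM; inactive means inhibition below 50%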;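 further: firefly luciferase from ISG56 promoter only with Renilla not read in this screen; 0% = Sendai virus plus DMSO and 100% = medium plus DMSO without virus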). The following applies: HEK293 RL24 IRF3 luciferase reporter, at 10 µM, stronger effect = higher value. For orientation: A reporter such as luciferase makes a cellular process visible.
Assay [8] in a line: inhibitors of poly I:C-induced TLR3 signaling, primary screen, cell-based, poly I:C stimulus, luciferase, 10K MLSCN set (AID 602277;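 active means inhibition of the reporter signal at or above 50%; inactive means inhibition below 50%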). The following applies: HEK293-TLR3 RL24 IRF3 luciferase reporter, at 10 µM, stronger effect = higher value.
Assay [9] can be described thus: DUSP6 inhibitors restoring Erk phosphorylation by chemical complementation, primary imaging in DUSP6-transfected HeLa (AID 609;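 active means compounds giving at least 50% inhibition in the cell-based MKP-3 phosphatase rescue imaging test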;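 on inhibition: phospho-Erk level distribution per well compared with pooled transfected vehicle control wells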). The following applies: HeLa MKP-3 transfected, phospho-Erk imaging KS statistic, at 10 µM, cells stimulated with TPA for 15 min.
For assay [10], the target named is Dual specificity protein phosphatase 6 (Homo sapiens) (UniProt Q16828). Described as above. The note with it: HeLa MKP-3 transfected, phospho-Erk imaging KS statistic; at 10 µM; stronger effect = higher value; cells stimulated with TPA for 15 min.
Assay [11] concerns the target Alpha-2C adrenergic receptor (Homo sapiens) (UniProt P18825). The experiment in a line: modulators of alpha2C/GIRK thallium flux, primary screen, cell-based, HEK293 alpha2C/GIRK1/2 (AID 624;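 active means fluorescence slope after compound addition differing from the mean of all screened samples at 99.7% confidence, in either direction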;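 further: slope of fluorescence ratio to pre-addition baseline per second over 15 to 24 s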). The following applies: thallium flux BTC fluorescence, at 10 µM, actives lie on both sides.

Molecules are shown by their SMILES. The source made the active and inactive calls.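 How the source made its calls, unless noted: active means fluorescence slope higher than the sample average by over 3 SD (cut at about -0.22 in these data, passing the limit was not always enough); inactive means the rest.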

Sequence of Muscarinic acetylcholine receptor M4 (Homo sapiens) (P08173 whole entry, looked up): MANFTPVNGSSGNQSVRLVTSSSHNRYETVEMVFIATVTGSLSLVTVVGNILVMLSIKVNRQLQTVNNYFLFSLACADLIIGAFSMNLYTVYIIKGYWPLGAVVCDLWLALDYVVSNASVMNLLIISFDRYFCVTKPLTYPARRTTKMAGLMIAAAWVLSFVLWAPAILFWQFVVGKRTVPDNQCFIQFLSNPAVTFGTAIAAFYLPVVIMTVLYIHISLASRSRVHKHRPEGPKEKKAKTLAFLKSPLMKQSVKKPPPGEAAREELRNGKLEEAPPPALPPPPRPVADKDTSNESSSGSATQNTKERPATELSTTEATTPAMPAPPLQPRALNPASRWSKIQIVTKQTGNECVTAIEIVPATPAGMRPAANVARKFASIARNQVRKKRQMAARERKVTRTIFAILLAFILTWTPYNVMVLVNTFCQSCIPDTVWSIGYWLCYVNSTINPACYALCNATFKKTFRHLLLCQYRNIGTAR
Sequence of Voltage-gated potassium channel subunit beta-2 (Rattus norvegicus) (P62483 whole entry, looked up): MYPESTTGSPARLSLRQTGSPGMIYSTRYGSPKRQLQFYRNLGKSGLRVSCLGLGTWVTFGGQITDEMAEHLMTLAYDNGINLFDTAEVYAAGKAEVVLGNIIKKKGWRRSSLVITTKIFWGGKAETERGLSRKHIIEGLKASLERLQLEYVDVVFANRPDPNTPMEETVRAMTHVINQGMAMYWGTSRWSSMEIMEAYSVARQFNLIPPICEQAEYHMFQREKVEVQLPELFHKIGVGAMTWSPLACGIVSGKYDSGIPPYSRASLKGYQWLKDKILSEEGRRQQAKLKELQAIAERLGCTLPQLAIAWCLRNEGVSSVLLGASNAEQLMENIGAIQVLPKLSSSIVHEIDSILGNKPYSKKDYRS
Sequence of Alpha-2C adrenergic receptor (Homo sapiens) (P18825 whole entry, looked up): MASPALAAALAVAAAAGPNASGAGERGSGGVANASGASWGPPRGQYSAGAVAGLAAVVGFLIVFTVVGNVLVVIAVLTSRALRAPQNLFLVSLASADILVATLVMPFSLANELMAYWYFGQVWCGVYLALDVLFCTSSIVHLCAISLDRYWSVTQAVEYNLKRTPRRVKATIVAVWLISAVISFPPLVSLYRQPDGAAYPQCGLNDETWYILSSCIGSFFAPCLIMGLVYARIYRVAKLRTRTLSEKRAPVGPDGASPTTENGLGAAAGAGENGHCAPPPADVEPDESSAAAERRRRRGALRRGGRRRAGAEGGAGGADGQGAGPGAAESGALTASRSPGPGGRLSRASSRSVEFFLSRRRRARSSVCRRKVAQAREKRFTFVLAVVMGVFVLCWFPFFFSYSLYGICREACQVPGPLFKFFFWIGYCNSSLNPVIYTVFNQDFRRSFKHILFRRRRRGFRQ
Sequence of Dual specificity protein phosphatase 6 (Homo sapiens) (Q16828 whole entry, looked up): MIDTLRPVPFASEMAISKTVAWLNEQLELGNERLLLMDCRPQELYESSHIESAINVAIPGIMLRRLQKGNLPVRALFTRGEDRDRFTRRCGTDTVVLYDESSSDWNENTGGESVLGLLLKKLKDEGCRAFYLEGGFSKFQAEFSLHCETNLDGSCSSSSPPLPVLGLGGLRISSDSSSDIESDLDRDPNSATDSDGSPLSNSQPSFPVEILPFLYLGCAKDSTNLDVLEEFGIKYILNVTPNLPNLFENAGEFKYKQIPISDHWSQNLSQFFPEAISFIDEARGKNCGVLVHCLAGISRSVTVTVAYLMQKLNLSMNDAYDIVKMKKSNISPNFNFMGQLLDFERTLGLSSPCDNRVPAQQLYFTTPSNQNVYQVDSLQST

A word on the inhibition: it is the change of the read-out against control, counted positive when it falls. As to `Cc1ccccc1NC(=O)c1c(F)c(F)c(F)c(F)c1F`, in assay [1], the cell count stood at 490. The inhibition was -6% (inactive) in assay [1], -102% (inactive) in assay [3], 12.8% (inactive) in assay [7] and 11.6% (inactive) in assay [8]. Further, the inhibition of aggregation in [2] was -11.8% (inactive). Besides, the nuclei count in assay [2] is 98.6%; in [3], 135%. In addition, the fluorescence slope in [4] is -0.565 (inactive); in assay [6], 0.00407 (inactive). The NADPH fluorescence slope in assay [5] was -8.2e-05 (inactive).

As to `COc1cccc(OCCOCCN(C)CCO)c1`, in assay [1], the cell count turned out to be 313. The inhibition is 1.5% (inactive) in [1], 41.3% (inactive) in assay [3], -3.56% (inactive) in assay [7] and 14.6% (inactive) in assay [8]. The inhibition of aggregation in assay [2] was 19.1% (inactive). Further, the nuclei count in assay [2] worked out at 85.9%; in assay [3] it was 88.1%. Moreover, the fluorescence slope in assay [4] is -0.532 (inactive); in [6], 0.00575 (inactive). In assay [5], the NADPH fluorescence slope was -2.5e-05 (inactive).

Consider `CCN1CCN(c2c(Cl)cccc2NC(=O)c2ccc3c(c2)OCCO3)CC1`, for which, in assay [1], the cell count was found to be 505. The inhibition in assay [1] is 2.1% (inactive); in [3], -82.8% (inactive); in [7] it was 10.2% (inactive); in assay [8], 18.4% (inactive). In addition, the inhibition of aggregation in assay [2] was -4.5% (inactive). Moreover, the results for the nuclei count in assay [2] and in assay [3] were 111% and 216%, respectively. Further, the figures for the fluorescence slope in assay [4] and in [6] were -0.264 (inactive) and 0.0079 (inactive), respectively. The NADPH fluorescence slope in [5] is -8.8e-06 (inactive).

`COc1cc(C(=O)N2c3ccccc3CC2C)cc(OC)c1OC` (stereo not drawn): the cell count in assay [1] was 348. Also, the inhibition in assay [1] is 4.3% (inactive); in assay [3], -13.9% (inactive); in [7], 17.5% (inactive); in [8] it was 33.5% (inactive). Besides, in assay [2], the inhibition of aggregation is -6.3% (inactive). Moreover, the nuclei count was found to be 89% in [2] and 113% in assay [3]. Moreover, the values for the fluorescence slope in assay [4] and in assay [6] were -0.296 (inactive) and 0.0071 (inactive), respectively. The NADPH fluorescence slope in assay [5] was -2.6e-05 (inactive).

As for `COC(=O)c1ccc(CSc2ncnc3c2nnn3-c2ccc(OC)cc2)o1`, the cell count in assay [1] was 444. Moreover, the inhibition in [1] is 3.3% (inactive); in assay [3], -43.8% (inactive); in assay [7], 1.55% (inactive); in assay [8], -32.3% (inactive). Besides, in assay [2], the inhibition of aggregation was -13.1% (inactive). Also, the nuclei count in assay [2] was found to be 95%; in assay [3], 113%. In addition, the results for the fluorescence slope in assay [4] and in [6] were -0.577 (inactive) and 0.00411 (inactive), respectively. Also, the NADPH fluorescence slope in [5] is -2.7e-05 (inactive).

Regarding `COc1cc(Cn2c(C(=O)O)cc3sccc32)cc(OC)c1OC`, the cell count in assay [1] is 434. The figures for the inhibition in assay [1], in [7] and in assay [8] were 8.6% (inactive), 14.9% (inactive) and 20.9% (inactive), respectively. Moreover, in assay [2], the inhibition of aggregation is 2.5% (inactive). For the same compound, the nuclei count in [2] is 98.8%; in [3], 140%. In addition, the fluorescence slope in assay [4] was -0.562 (inactive); in [6] it was 0.00343 (inactive). Besides, the NADPH fluorescence slope in assay [5] is -0.000122 (inactive).

As to `O=C1CC(=O)N(Cc2cccs2)C(=O)N1`, the cell count in assay [1] was 336. Further, the inhibition was 4.7% (inactive) in [1], 1.08% (inactive) in [7] and 6.01% (inactive) in assay [8]. In addition, the inhibition of aggregation in [2] is 12.5% (inactive). Further, the nuclei count in [2] turned out to be 98.3%; in [3], 116%. In addition, the fluorescence slope was -0.632 (inactive) in assay [4] and 0.00466 (inactive) in [6]. For the same compound, in assay [5], the NADPH fluorescence slope was 5.3e-05 (inactive).

As for `COc1cccc(-c2cc3nc4c(c(N5CCC6(CC5)OCCO6)n3n2)CCCC4)c1`, the cell count in assay [1] is 479. Moreover, the inhibition was 10.2% (inactive) in [1], -10.9% (inactive) in assay [7] and -32.3% (inactive) in [8]. Further, in assay [2], the inhibition of aggregation is 18.9% (inactive). In addition, the nuclei count in [2] was 98.9%; in assay [3], 149%. Besides, the fluorescence slope was -0.401 (inactive) in assay [4] and 0.00624 (inactive) in [6]. The NADPH fluorescence slope in assay [5] is 2.4e-05 (inactive).

Turning to `COc1ccc2cc([C@H](C)C(=O)O)ccc2c1`, in assay [1], the cell count was found to be 649. The inhibition is -0.4% (inactive) in assay [1]; -51.6% (inactive) in assay [3]; 5.42% (inactive) in [10]; 13.2% (inactive) in assay [7]; 30.5% (inactive) in [8]. This compound had a nuclei count in assay [3] of 120%. The z-score was -0.246 in assay [9] (measured here: cell density z-score); 0.258 in [9] (measured here: nuclear c-Myc green intensity z-score); 0.308 in assay [9] (measured here: nuclear pErk red intensity z-score, stronger effect = higher value). The fluorescence slope in assay [4] is -0.491 (inactive). Besides, in assay [5], the NADPH fluorescence slope is -6.7e-05 (inactive). Also, the slope in assay [11] is 0.00486 (inactive).

In the case of `COc1ccccc1OCCn1c(=O)sc2ccccc21`, the cell count in [1] amounted to 478. Moreover, the figures for the inhibition in assay [1], in assay [7] and in [8] were 9.8% (inactive), 1.53% (inactive) and 6.17% (inactive), respectively. Besides, the inhibition of aggregation in assay [2] is -14.7% (inactive). Moreover, the nuclei count in assay [2] came out at 90.3%; in assay [3], 152%. In addition, the fluorescence slope is -0.477 (inactive) in [4] and 0.0055 (inactive) in assay [6]. Besides, the NADPH fluorescence slope in assay [5] is 1.7e-05 (inactive).

For the compound `O=C1NC(c2ccccc2)(C(F)(F)F)SC2=NCCCN12` (stereo not drawn), the cell count in assay [1] turned out to be 429. Besides, the inhibition in assay [1] was 4.8% (inactive); in assay [7] it was -6.22% (inactive); in assay [8], -13.6% (inactive). Moreover, the inhibition of aggregation in [2] was 12.3% (inactive). The nuclei count in assay [2] was determined as 106%; in assay [3], 154%. The fluorescence slope in assay [4] is -0.482 (inactive); in [6], 0.00455 (inactive). The NADPH fluorescence slope in assay [5] is 4.2e-05 (inactive).
